# Where “and” joins values, the source holds several entries; their conditions need not be identical. Identical values can stand only once. The panel holds about 83,000 compounds, 20% with a hit somewhere; the sample as a whole holds those more often.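 Growth was measured after 48 h exposure to one concentration of compound in 96-well plates. Values under 10 count as active.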 A number with no mark means an inactive call. Calls of active or inactive are those of the source.
# Tested on: A498 renal
# Assay: NCI-60 one-dose screen, 48 h (100 = growth as untreated, 0 = no growth, -100 = all killed)
# Settings: 10 µM unless noted
row,SMILES,growth
1,CC1=C2[C@@H](CC1)[C@]1(C)O[C@@](C3CC3)(C[C@H]1OC(=O)CO)[C@H]2OC(=O)/C=C/c1ccccc1,-39.1% (active)
2,CCN1CCN(C(=O)[C@]23CC[C@@H](C)[C@H](C)[C@@H]2C2=CC[C@@H]4[C@@]5(C)CCC(=O)C(C)(C)[C@@H]5CC[C@@]4(C)[C@]2(C)CC3)CC1,-17.8% (active)
3,CCCO/N=C/c1ccccn1,101% and 117%
4,CN(C)CCN1C(=O)c2c(c3c4ccccc4n4c3c3c2c2ccccc2n3C2CC(O)C(O)C4(C)O2)C1=O (stereo not given),32%
5,CCOC(=O)c1c(-c2ccc(C)cc2)c(C#N)c(=O)n(-c2cccc(C(F)(F)F)c2)c1N,106%
6,CCCCCCCCCCCCCCCC(=O)O[C@@H]1[C@@H](O)[C@@H](O)C([C@H](NC(=O)[C@@H]2C[C@@H](CCC)CN2C)[C@H](C)Cl)O[C@@H]1SC (stereo not given in full),101%
7,O=C1/C(=C/c2cn(-c3ccccc3)nc2-c2ccccc2)SC(=S)N1c1ccc(Cl)cc1,67%
8,CN(C)CCCn1c2c(c3ccc(N4CCNCC4)cc3c1=O)C(=O)c1ccccc1-2,74.3%
9,CCOc1ccccc1NC(=O)c1cc2ccccc2cc1O,32.7%
10,COc1ccc(C/C(C)=C(/c2ccc(OCCN3CCCCCC3)cc2)c2ccc(OC(=O)c3ccccc3)cc2)cc1,120%

# Tested on: CCRF-CEM leukemia
# Assay: as above
# Settings: 10 µM unless noted
row,SMILES,growth
1,COc1ccc(C(=O)c2ccc(OC)c(OC)c2OC)cc1,37.3%
2,O=C1/C(=C/c2ccccc2)CN(C(=O)C(Cl)Cl)C/C1=C\c1ccccc1,8.2% (active)
3,C=C(C)[C@@H]1CC[C@]2(C(=O)O)CC[C@]3(C)[C@H](CC[C@@H]4[C@@]5(C)CCC(N)C(C)(C)[C@@H]5CC[C@]43C)[C@@H]12 (stereo not given in full),-8.42% (active)
4,N#C/C(=C\c1ccc(Br)cc1)n1nnc2c(F)cccc21,2.97% (active)
5,COC1=CC(=O)C(OC)=C(O)C1=O,108%
6,CC(C)(C)c1cc(NC(=O)Nc2ccc(-c3cn4c(n3)sc3cc(OCCN5CCOCC5)ccc34)cc2)no1,18.7% and 20%
7,COc1cccc(C2C(C#N)=C(N)Oc3cc(OCCCCCC[P+](c4ccccc4)(c4ccccc4)c4ccccc4)ccc32)c1 (stereo not given),1.92% (active)
8,Cc1ccc(S(=O)(=O)Nc2cc(Sc3ccccc3)c(O)c3ccccc23)cc1,12.7%
9,COC(=O)c1[nH]nc(OC)c1C1(C(C#N)c2nc3ccccc3s2)CCCc2ccccc21 (stereo not given),96.5%
10,COc1ccc(-c2cc(-c3cccc(Cl)c3)c(C#N)c(=O)[nH]2)c(OC)c1,-2.24% (active)
11,Cc1nc(-n2[nH]c(=O)ccc2=O)sc1N=Nc1ccccc1,100%
12,COc1ccc(-c2csc(NC(=O)CN3CCN(CCO)CC3)n2)cc1NS(=O)(=O)c1cccc2c(N(C)C)cccc12,54.8%
13,COc1ccc(-c2[nH]c3ccccc3c2-c2ccc(OC)cc2)cc1,9.28% (active)
14,COc1ccc(/C=N\Nc2nc(SCC(C)C)nc(-c3ccc(OC)cc3)c2C#N)cc1,38.6%
15,CN(C)C(=O)c1cc2cnc(Nc3ccc(-c4csc5c(=S)cc(N6CCOCC6)oc45)cc3)nc2n1C1CCCC1,1.8% (active)
16,O=C(Nc1ccc2ncsc2c1)c1csc(Nc2ccc3[nH]ncc3c2)n1,23%
17,NS(=O)(=O)c1ccc(C(=O)N=Nc2c(O)[nH]c3c(F)cccc23)cc1,102%
18,C/C=C(\C)C(=O)N[C@H]1CC[C@]2(C)C3CC[C@@]4(C)C(CC[C@@H]4C(C)N(C)C)C3CCC2[C@H]1OC(C)=O (stereo not given in full),1.62% (active)
19,CC(=O)N1N=C(c2ccc(Nc3nc(Nc4ccc(F)cc4)nc(Nc4ccc(Cl)cc4)n3)cc2)CC1c1ccc(N(C)C)cc1 (stereo not given),-27.6% (active)
20,ON=C1CCCCCCCC1,107% and 101%
21,Cc1ccc(NC(=O)c2sc3nc(C)c(C(=O)c4ccccc4)cc3c2N)cc1,94.3%
22,O=C(/C=C/c1ccc([N+](=O)[O-])cc1)c1ccccc1,76.7%
23,O=C(Cc1ccc(F)cc1)c1ccccc1,88%
24,COc1cc(-c2[nH]ncc2Nc2ccc(Cl)cc2)cc(OC)c1OC,54.9%
25,CC1(Cc2ccccc2)CC2=C(C(=O)O1)C(c1ccccc1)NC(=O)N2 (stereo not given),91.1%
